Reference: ChEMBL document CHEMBL5724796, “Tm Shift (DSF) assay results for EUbOPEN Chemogenomics Library” (2024)
Residues, ends and D or L forms follow the SMILES beside them. *: point of attachment. CH2Cl = ClC*

Experiments:
Conditions in all cases: Compound concentration 20.0 uM
[1] = target: Tyrosine-protein kinase ABL1 (Homo sapiens) (UniProt P00519)
[2] = target: Bromodomain-containing protein 4 (Homo sapiens) (UniProt O60885)
[3] = target: Cyclin-dependent kinase 2 (Homo sapiens) (UniProt P24941)
[4] = target: Casein kinase I isoform delta (Homo sapiens) (UniProt P48730)
Sequence of Casein kinase I isoform delta (Homo sapiens) (P48730 whole entry, looked up, canonical isoform): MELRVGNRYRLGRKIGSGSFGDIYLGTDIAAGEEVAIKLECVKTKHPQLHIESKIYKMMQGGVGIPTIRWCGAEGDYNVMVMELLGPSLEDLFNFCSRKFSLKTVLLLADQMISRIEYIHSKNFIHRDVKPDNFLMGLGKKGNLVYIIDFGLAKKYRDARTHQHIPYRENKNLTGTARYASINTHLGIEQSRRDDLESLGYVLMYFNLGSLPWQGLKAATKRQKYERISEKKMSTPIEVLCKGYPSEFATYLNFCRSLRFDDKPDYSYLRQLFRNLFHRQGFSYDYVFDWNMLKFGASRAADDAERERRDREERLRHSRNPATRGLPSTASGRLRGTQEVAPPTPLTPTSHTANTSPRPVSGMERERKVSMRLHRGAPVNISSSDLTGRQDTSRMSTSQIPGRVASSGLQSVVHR

[5] = target: Glycogen synthase kinase-3 beta (Homo sapiens) (UniProt P49841)
Sequence of Glycogen synthase kinase-3 beta (Homo sapiens) (P49841 whole entry, looked up): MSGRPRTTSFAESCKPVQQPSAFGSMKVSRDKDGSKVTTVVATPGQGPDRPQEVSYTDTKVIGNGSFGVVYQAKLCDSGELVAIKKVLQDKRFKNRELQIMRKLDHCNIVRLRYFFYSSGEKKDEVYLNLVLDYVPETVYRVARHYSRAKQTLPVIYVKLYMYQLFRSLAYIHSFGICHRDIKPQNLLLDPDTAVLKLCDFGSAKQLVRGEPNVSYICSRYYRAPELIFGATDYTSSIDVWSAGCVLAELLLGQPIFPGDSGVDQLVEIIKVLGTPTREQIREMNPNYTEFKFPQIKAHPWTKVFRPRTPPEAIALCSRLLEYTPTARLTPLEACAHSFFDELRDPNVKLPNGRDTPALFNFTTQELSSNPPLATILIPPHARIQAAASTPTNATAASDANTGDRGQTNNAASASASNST

[6] = target: Mitogen-activated protein kinase 1 (Homo sapiens) (UniProt P28482)
Sequence of Mitogen-activated protein kinase 1 (Homo sapiens) (P28482 whole entry): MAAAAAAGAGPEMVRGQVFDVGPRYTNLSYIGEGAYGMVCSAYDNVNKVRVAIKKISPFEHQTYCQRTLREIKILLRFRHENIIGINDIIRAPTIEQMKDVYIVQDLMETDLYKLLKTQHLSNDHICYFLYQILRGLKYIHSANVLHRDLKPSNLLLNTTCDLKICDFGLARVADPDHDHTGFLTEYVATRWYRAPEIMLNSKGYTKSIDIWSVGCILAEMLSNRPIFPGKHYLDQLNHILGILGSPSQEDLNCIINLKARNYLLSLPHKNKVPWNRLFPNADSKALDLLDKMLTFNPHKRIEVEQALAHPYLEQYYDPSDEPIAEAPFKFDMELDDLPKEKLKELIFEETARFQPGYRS

[7] = target: T1, Aurora kinase A (Homo sapiens) (UniProt O14965)
T1 sequence (whole entry): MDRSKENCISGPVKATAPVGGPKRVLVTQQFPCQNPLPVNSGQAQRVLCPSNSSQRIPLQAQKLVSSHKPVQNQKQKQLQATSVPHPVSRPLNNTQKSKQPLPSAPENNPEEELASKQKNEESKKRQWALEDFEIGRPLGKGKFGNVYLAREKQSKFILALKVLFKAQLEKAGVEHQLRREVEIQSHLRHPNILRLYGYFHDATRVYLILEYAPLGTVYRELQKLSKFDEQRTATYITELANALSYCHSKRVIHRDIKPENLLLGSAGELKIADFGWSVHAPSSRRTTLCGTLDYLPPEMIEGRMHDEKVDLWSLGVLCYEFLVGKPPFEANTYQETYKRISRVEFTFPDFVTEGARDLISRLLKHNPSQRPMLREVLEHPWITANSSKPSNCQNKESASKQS

[8] = target: T2, Transcription intermediary factor 1-alpha (Homo sapiens) (UniProt O15164)
T2 sequence (whole entry): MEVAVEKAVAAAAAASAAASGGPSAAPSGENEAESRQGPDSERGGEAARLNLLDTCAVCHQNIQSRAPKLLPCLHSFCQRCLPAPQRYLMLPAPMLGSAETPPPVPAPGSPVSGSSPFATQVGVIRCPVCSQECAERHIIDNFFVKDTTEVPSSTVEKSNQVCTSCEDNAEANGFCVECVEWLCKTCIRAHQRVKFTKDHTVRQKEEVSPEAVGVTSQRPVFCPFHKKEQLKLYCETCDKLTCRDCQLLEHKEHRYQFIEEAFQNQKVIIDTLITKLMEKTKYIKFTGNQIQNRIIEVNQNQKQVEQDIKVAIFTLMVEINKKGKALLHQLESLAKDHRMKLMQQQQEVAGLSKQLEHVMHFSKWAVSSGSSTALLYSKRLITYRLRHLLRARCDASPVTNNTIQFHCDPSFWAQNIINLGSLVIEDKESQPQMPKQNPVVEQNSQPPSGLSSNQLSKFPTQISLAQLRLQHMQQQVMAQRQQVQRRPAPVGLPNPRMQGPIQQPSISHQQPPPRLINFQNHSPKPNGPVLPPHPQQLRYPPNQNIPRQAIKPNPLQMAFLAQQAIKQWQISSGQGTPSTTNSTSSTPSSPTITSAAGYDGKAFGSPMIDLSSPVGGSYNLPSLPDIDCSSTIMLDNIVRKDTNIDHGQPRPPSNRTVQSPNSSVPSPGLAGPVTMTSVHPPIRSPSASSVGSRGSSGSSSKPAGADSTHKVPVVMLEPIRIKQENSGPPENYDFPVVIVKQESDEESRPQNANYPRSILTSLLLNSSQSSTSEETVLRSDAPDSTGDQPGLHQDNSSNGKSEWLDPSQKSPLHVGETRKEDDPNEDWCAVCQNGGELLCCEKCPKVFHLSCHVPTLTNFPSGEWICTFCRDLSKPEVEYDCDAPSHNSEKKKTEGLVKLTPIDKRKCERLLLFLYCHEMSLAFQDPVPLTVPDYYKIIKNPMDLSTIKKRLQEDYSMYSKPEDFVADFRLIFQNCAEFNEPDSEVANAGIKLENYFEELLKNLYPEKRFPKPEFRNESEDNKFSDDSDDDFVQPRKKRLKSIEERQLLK

Sequence of Tyrosine-protein kinase ABL1 (Homo sapiens) (P00519 whole entry): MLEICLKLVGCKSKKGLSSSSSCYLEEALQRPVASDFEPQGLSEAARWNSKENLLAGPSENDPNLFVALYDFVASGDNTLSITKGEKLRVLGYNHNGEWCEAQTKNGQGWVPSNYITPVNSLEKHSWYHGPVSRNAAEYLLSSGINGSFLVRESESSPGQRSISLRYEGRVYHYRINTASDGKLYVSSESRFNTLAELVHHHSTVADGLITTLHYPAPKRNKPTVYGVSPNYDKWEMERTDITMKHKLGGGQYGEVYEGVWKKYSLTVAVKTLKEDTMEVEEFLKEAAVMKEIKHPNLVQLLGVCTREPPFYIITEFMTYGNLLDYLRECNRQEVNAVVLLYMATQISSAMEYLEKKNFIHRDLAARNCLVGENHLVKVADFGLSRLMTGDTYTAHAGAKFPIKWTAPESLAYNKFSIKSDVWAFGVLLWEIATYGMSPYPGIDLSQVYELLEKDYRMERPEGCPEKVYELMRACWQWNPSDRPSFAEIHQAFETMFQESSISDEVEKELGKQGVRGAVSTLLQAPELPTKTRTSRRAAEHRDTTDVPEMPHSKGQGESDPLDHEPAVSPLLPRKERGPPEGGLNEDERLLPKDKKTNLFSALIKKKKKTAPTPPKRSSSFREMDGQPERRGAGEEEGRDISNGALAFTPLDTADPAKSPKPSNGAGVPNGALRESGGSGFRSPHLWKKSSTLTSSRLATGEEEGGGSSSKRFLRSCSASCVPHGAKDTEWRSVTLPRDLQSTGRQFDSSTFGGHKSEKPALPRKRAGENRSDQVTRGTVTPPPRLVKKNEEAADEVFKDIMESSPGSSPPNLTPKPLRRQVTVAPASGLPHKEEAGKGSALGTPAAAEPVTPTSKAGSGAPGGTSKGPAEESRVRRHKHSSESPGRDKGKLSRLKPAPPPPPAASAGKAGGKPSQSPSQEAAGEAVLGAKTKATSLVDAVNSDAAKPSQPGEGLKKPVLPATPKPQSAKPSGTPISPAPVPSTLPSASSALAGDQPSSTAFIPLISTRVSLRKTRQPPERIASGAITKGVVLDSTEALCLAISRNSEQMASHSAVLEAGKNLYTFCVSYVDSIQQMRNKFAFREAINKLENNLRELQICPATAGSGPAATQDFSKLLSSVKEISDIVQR

SMILES	ΔTm [1] [°C]	ΔTm [2] [°C]	ΔTm [3] [°C]	ΔTm [4] [°C]	ΔTm [5] [°C]	ΔTm [6] [°C]	ΔTm [7] [°C]	ΔTm [8] [°C]
OC[C@H]1O[C@@H](c2ccc(F)c(Cc3cc4ccccc4s3)c2)[C@H](O)[C@@H](O)[C@@H]1O	0.51	-3.4	0.04	-0.29	-0.62	0.05	-1.82	-0.42
Cc1ccc(C)c(-n2sc3cc(F)ccc3c2=O)c1	-15.6	-11.5	-5.52	-0.06	0	-16.1	-1.97	0
Nc1ncnc2c1ncn2[C@@H]1O[C@H](C[C@@H](N)CC[C@H](N)C(=O)O)[C@@H](O)[C@H]1O	0.31	-2.03	-0.94	0.18	-1.05	-1.35	-1.45	-0.73
Cc1[nH]nc(C(F)(F)F)c1Cc1sc2c(c1C(=O)N1C[C@](C)(O)CO1)c(=O)n(C)c(=O)n2C(C)C	0.25	1.76	1.15	-0.46	-0.31	0.35	-1.82	1.02
N#Cc1c(N)[nH]c2cc(/C=C/c3cccc(F)c3)ccc12	1.1	3.17	2.67	-0.33	-0.5	1.9	0.33	1.03
CC(=O)OCCN1C(=O)c2c(C)nc3ccc(S(=O)(=O)N4CCOCC4)cc3c2C1=O	-0.43	-1.49	-0.16	0.13	-0.73	-0.31	-1.13	-1.22
Cc1cc(-c2ccc3nc(C4CCOCC4)n(CCOC(F)(F)F)c3c2)cn(C)c1=O	0.26	10.3	0.15	0.13	-0.07	-0.47	-0.36	-0.3
CCCSc1nc(N[C@@H]2C[C@H]2c2ccc(F)c(F)c2)c2nnn([C@@H]3C[C@H](OCCO)[C@@H](O)[C@H]3O)c2n1	0.97	-3.15	-0.32	-0.02	-1.82	0.5	-2.27	0.03
O=S(=O)(O)c1ccc2cc(/N=N/c3cc(S(=O)(=O)O)c4cccnc4c3O)ccc2c1	0.53	-2.44	2.89	0.85	1.3	-3.54	-2.45	-1.13
C/C=C1\NC(=O)[C@H]2CSSCC/C=C/[C@H](CC(=O)N[C@H](C(C)C)C(=O)N2)OC(=O)[C@H](C(C)C)NC1=O	-1.22	-2.72	-0.96	-0.77	-0.05	-6.13	-0.48	0.22
Cc1c(CN2CCC(Nc3ncnc4sc(CC(F)(F)F)cc34)CC2)ccc2c1cc(C#N)n2Cc1cn[nH]c1	0.97	-1.35	-0.07	1.61	0.28	-7.35	-1.51	0.6
O=C(NCCc1cc(C(=O)NO)no1)c1ccc(Cl)c(Cl)c1	1.11	-2.11	0.66	0.6	-1.05	0.3	-0.59	-0.96
COc1cccc(OC)c1S(=O)(=O)Nc1noc2cc(Cn3cccn3)cc(OC)c12	0.73	-2.01	0.06	-0.03	-1.16	0.02	-0.5	-1.5
CS(=O)(=O)N1CCN(C(=O)c2cnc3ccc(F)cc3c2N2CCC(C#N)(c3ccccc3)CC2)CC1	0.43	-2.17	-0.17	0.48	0.47	-0.62	-0.82	0
CC(=O)N[C@@H](CC(C)C)C(=O)N[C@@H](CCC(=O)O)C(=O)N[C@@H](Cc1cnc[nH]1)C(=O)N[C@@H](CC(=O)O)C(=O)CCl (Ac-LEHD-CH2Cl)	0.46	-2.67	-0.58	0.2	0.91	0.29	-1.15	-1.2
CN(CCCN1c2ccccc2CCc2ccccc21)CC(=O)c1ccc(Cl)cc1	-0.37	-0.08	0.04	-0.19	-0.11	0.76	-1.35	0.15
CC(C)Oc1ccc2c(=O)[nH]c3sccc3c2c1	2.81	-1.93	0.87	1.82	0.89	0.11	-0.48	-0.42
O=C(NCCCn1ccnc1)c1cc2nc(-c3ccccc3)cc(-c3ccccc3)n2n1	0.26	-2.23	-0.13	0.15	-0.59	-2.4	-0.86	-0.04
CC(C)(Sc1ccncc1-c1ccc(C#N)c2ccccc12)C(=O)O	-0.01	-0.37	-0.1	-0.19	-0.7	0.17	-1.93	-0.49
CNC(=O)c1cc(Nc2ccnc(Nc3ccc(CCNC(=O)OC(C)(C)C)cc3)n2)n[nH]1	0.52	-6.4	-0.49	0.55	-1.3	-12.3	-0.62	0.91
CC(=O)O[C@]1(C(C)=O)CC[C@H]2[C@@H]3CCC4=CC(=O)CCC4=C3[C@@H](c3ccc(N(C)C)cc3)C[C@@]21C	0.29	-2.72	-0.32	0.22	-0.83	-0.05	-1.14	-1.79

SMILES	ΔTm [1] [°C]	ΔTm [2] [°C]	ΔTm [3] [°C]	ΔTm [4] [°C]	ΔTm [5] [°C]	ΔTm [6] [°C]	ΔTm [7] [°C]	ΔTm [8] [°C]
COc1cc2c(cc1OC)[C@H]1C[C@@H](OC(=O)[C@@H](N)C(C)C)[C@H](CC(C)C)CN1CC2	0.26	1.87	0.58	-0.31	-0.94	0.3	-1.54	0.19
O=C(COc1ccc(-c2oc3cc(O)c(C(=O)O)cc3c2C#Cc2cccc(Cl)c2)cc1)NC1CC1	0.23	-1.93	0.55	0.15	-0.41	-0.57	-0.11	-0.84
CC(C)(CNC(=O)c1cccc(-c2noc(C(F)(F)F)n2)c1)c1coc(-c2ccccc2)n1	0.61	-3.84	0.39	0.45	-8.42	-3.6	-2.8	-1.82
Cc1nn2c(nc(O)c3cccnc32)c1C#N	0.68	-3.07	0.02	-0.11	-0.51	0.18	-2.1	1.17
Cc1cc(OCCCNCC(C)(C)C(N)=O)ccc1Cc1c(O[C@@H]2O[C@H](CO)[C@@H](O)[C@H](O)[C@H]2O)n[nH]c1C(C)C	0.7	-2.92	0.08	-0.08	-0.66	0.38	-2.36	0.9
CC(C)(C)c1ccc(S(=O)(=O)NCc2ccc(C(=O)Nc3cccnc3)cc2)cc1	0.45	-2.48	-0.13	-0.13	-1.45	0.7	-2.1	0.99
N[C@@H](CCCCB(O)O)C(=O)O	0.06	1.28	0.26	-0.26	-0.55	0.18	-0.4	-0.41
N#Cc1ccc(-c2csc(NN=C3CCCC3)n2)cc1	1.02	-1.71	-3.5	0.34	-3.93	-0.09	-0.22	-1.63
O=C(c1cc(Cl)c(O)c(Cl)c1)N1CS(=O)(=O)c2ccccc21	0.71	-0.92	0.15	-0.26	0.51	0.24	-2.22	-0.84
COc1ccccc1C(=O)Nc1cc2c(cc1N1CCCCC1)n(C)c(=O)n2C	0.35	-2.11	0.1	0.01	0.08	0.17	-1.43	-0.76
CS(=O)(=O)c1ccc(-c2nnc(C=Cc3nnc(-c4ccc(C#N)cc4)o3)n2-c2ccccc2Cl)nc1	0.4	-3.09	0.99	-0.25	-0.77	-0.27	-1.63	0.34
O=C(N(CCc1ccccc1)C1CCCCC1)n1ncc(-c2ccc(OC(F)(F)F)cc2)n1	-0.68	-2.75	0.18	0.03	-3.35	0.11	-1.75	0.14
Nc1c[nH]c(=O)c2cc(-c3ccccc3)sc12	0.27	-1.56	-0.22	0.6	-0.86	0.57	-0.64	-1.2
O=C(CN1CCN(c2ccc(F)cn2)CC1)Nc1nc2c(s1)CCCC2	0.42	-2.75	0.14	-0.25	0.02	0.86	-1.16	-2.28
CCCN1CCN(c2ccc(C(=O)NC3(C(=O)NCC#N)CCCCC3)cc2)CC1	0.17	-1.33	0.57	0.09	-0.34	-0.16	-0.29	-0.56
COc1c(CN)cc(CN)cc1OCCCN1Cc2ccccc2C1	0.19	-1.72	-0.14	-0.24	-0.15	0.22	-2.26	0.95
Cc1cc(OCCCNCCC(N)=O)ccc1Cc1c(O[C@@H]2O[C@H](CO)[C@@H](O)[C@H](O)[C@H]2O)n[nH]c1C(C)C	0.54	-1.5	0.03	-0.12	-0.7	0.24	-2.37	-0.75
CC(C)[C@H](NC(=O)OCc1ccccc1)C(=O)NC(CC(=O)O)C(=O)CF (stereo partly specified)	-0.18	-3.41	-0.73	0.1	0.35	-0.08	-2.03	-1.64
CC(C)(C)c1ccc(CN(C(=O)CN(Cc2c(F)c(F)c(F)c(F)c2F)S(=O)(=O)c2ccc(F)cc2)c2ccc(C(=O)NO)cc2)cc1	1.56	8.81	9.04	-5.74	14.4	-2.29	9.93	0
Cc1ccc([N+](=O)[O-])cc1S(=O)(=O)N(C)C	0.7	-1.98	0.09	-0.33	-0.61	0.1	-2.12	-0.39
O=C(O)/C(S)=C/c1c[nH]c2ccc(F)cc12	-1	-4.6	-0.97	0.7	-0.98	0.11	0.25	-2.02
